From PubChem BioAssay AID624498 (National Center for Advancing Translational Sciences (NCATS), 2012) come the findings set out here.

Structures are written as SMILES. Calls of active or inactive are those of the source.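 How the source made its calls: active means a band for the stress protein GRP78 appears on a western blot of treated cells; inactive means no band seen on the blot.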

The test in a line: Hit Validation Western Blot Assay for Inducers of ERSR: Assessment of GRP78 Upregulation. The following applies: cells, 4-24 h. From the text: Primary protein unfolding takes place for many diseases, including diabetes and hypoxia, , and triggers a reaction in the cells called ER stress response (ERSR). ). ERSR is designed as a repair mechanism, but ultimately leads to cell death via apoptosis if conditions triggering protein unfolding persist (1). The molecular clue to ERSR activation is the enhancement of the expression of key molecular chaperones, including the glucose regulated protein (GRP) 78. GRP78 is the main sensor for protein folding and the main actuator of the ERSR. In a collaboration between the Southern Research Institute and the NIH Chemical Genomics Center, a cell based screen was developed that reliably uses GRP78 as a sensor to identify small molecules as inducers of ERSR. In resting conditions, GRP78 binds proteins and acts as a natural repressor. Once unfolded proteins are present in the ER, GRP78 releases some of the repressors and binds to the unfolded proteins. The release of the repressors executes the ERSR program. Using a human glioma cell line in a miniaturized, luminescent format, a high-throughput screen was developed to identify actuators of the ERSR. In this assay, hits identified in the primary ERSR screen were characterized for their effects on wild type GRP78 upregulation using a western blot secondary assay. NIH Chemical Genomics Center [NCGC] […]
(In general: In western blotting, separated proteins are transferred to a membrane and probed.)
In the case of `Cc1noc(C)c1C(=O)N1CCC2(CCCN(C(c3ccccc3)c3ccccc3)C2)CC1`, the outcome was “active; yes”.
